Hits are enriched below; roughly 2.6% of the tested compounds scored in any of these assays.
TROY signal inh: inhibitors of TROY-dependent NF-kB signaling | Q293 LMP1-TROYcd NF-kB luciferase reporter, 4 h | inhibition, % at 10 µM | 360,000 tested, 0.98% active | AID 1347056;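 active = compounds whose plate-normalised and pattern-corrected inhibition of the luciferase reporter signal at the single screening dose is 50% or more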
LGR2 inh: Drosophila LGR2 receptor signaling inhibition | HEK293 LGR2, CRE-luciferase, bursicon-stimulated, 4 h | 380,000 tested, 0.35% active | inhibition, % at 9.99 µM;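 active = drop in luminescence signal, shown as inhibition above about 50% in the replicate tests, limit read from the data, passing the limit was not always enough; inconclusive = probably only some replicates passing the limit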;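 also: agonist challenge used bursicon conditioned medium at about half maximal strength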
TWEAK Fn14 block: blocks TWEAK-Fn14 interaction in a reporter cell assay. 360,000 tested, 2% active. inhibition, % at 10 µM. TWEAK-stimulated Fn14 reporter cells, luciferase luminescence, 8 h. AID 1159606; in the data active = inhibition above about 50%
LMP1 NFkB inh: reduces LMP1-driven NF-kappaB luciferase signal; inhibition, % at 12.5 µM; LMP1-induced NF-kappaB luciferase reporter cells, luminescence; 350,000 tested, 0.69% active; AID 504558; in the data active = inhibition above about 41%; inconclusive = no clear call, values can overlap the other calls;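 also: 0% = neutral control wells and 100% = reference inhibitor control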
EWS-Fli inh: EWS/Fli transcriptional activity inhibition. 350,000 tested, 0.67% active. A673 NR0B1-luciferase reporter, viability-normalised. inhibition, % at 12.6 µM. AID 651661;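 active = mean inhibition of at least 50% after viability correction, with every replicate also passing that limit; inconclusive = mean reaches 50% but only one of two replicates passes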;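 also: firefly luciferase signal divided by Alamar Blue viability fluorescence both relative to DMSO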
* = called active by the depositor; ? = inconclusive; . = not tested or not shown; ! = repeats disagree.

SMILES	TROY signal inh	LGR2 inh	TWEAK Fn14 block	LMP1 NFkB inh	EWS-Fli inh
CCC(=O)Nc1ccc(C(=O)OCc2ccccc2)cc1	-56	-32	-36	0	-24
Cc1ccc(C(C)C)c(OCc2ccc(C(=O)N/N=C/c3ccc(O)c(O)c3)cc2)c1	-13	-70	62*	-40	.
CCOc1ccc(-n2c(C)c(C(C)=O)c3cc(O)ccc32)cc1	35	14	64*	27	-6
CC(C)OCCCn1c(SCC(=O)N2CCCC2=O)nc2ccccc2c1=O	-25	-22	1	0	-10
Cc1cc(/C=C2\Cc3ccccc3C2=O)c(C)n1-c1ccccc1	6	-7	54*	44*	49
Cc1cccc(C)c1Nc1nnc(SCC(=O)c2ccc(Br)s2)s1	-7	11	4	-5	75*
CC(=O)c1c(Nc2ccc3c(c2)OCCO3)oc(C)cc1=O	39	-78	70*	-1	-30
COCc1cn(CC[C@H]2CC[C@@H](NC(=O)Nc3ccccc3)[C@@H](CO)O2)nn1	.	-9	.	.	12
O=C(CCl)NC(Cc1ccccc1)c1ccccc1 (configuration not stated)	-23	15	53*	0	18
O=C(c1cc(COc2cccc3cnccc23)on1)N1CCC(c2ccccc2Cl)C1 (configuration not stated)	54*	-13	48	6	7
CS(=O)(=O)Nc1ccc(-c2cnc3cccnn23)cc1	24	19	65*	.	-33
COc1ccc(CN(C)C[C@@H]2OCCCC[C@@H](C)Oc3ccc(NC(=O)NC(C)C)cc3C(=O)N([C@H](C)CO)C[C@H]2C)cc1	.	-2	.	.	2
Cc1noc(C)c1NC(=O)Nc1ccc2c(c1)C(=O)N([C@@H](C)CO)C[C@@H](C)[C@@H](CN(C)CC1CCCCC1)OCCCC[C@@H](C)O2	.	-17	.	.	8
Cc1cc(C)nc(NC(=O)/C=C/c2cccs2)c1	-38	-97	-2	-14	-83
CC(=O)C(Cc1ccccc1)NC(=O)CCl (configuration not stated)	-24	2	8	-10	14
CN1CCc2c(sc(/N=C/c3c[nH]c4ccccc34)c2C#N)C1	-2	13	-17	.	-87
COc1cc(SC)ccc1C(=O)Nc1ncc(C)s1	83*	102*	100*	74*	81*
O=[N+]([O-])c1ccc(/C=N/Nc2nc(N3CCCCC3)nc(N3CCCCC3)n2)cc1	-12	.	-4	-7	-3
O=C1OC(c2ccccc2)(c2cc(Br)ccc2O)c2ccccc21 (configuration not stated)	74*	24	56*	-2	-8
CCn1c(SCC(=O)Nc2nc3ccc(OC)cc3s2)nc2c1c(=O)n(C)c(=O)n2C	37	54*	58*	18	.
O=C(CSc1nc2ccccc2c(=O)n1Cc1ccco1)c1ccccc1	15	.	52*	4	.
Fc1ccc(/C=N/NC(=S)Nc2ccc(Cl)cc2Cl)cc1	-16	-1	-4	-3	53*
C[C@@H]1CN([C@@H](C)CO)S(=O)(=O)c2ccc(/C=C/c3ccccc3)cc2O[C@@H]1CN(C)Cc1cncnc1	.	35	.	.	-3
COc1ccc(/C=N\NC(=O)c2ccc(Cn3cc(Br)c([N+](=O)[O-])n3)o2)c(OC)c1C	5	.	63*	-1	9
COc1ccc(-c2cccc(-c3nc(C(=O)NCC(F)(F)F)cc4c3[C@@H](CCO)N([S@](=O)C(C)(C)C)C4)c2)cc1	.	14	.	.	2
SMILES	TROY signal inh	LGR2 inh	TWEAK Fn14 block	LMP1 NFkB inh	EWS-Fli inh
CN1C(=O)c2cc(NC(=O)Cc3cccs3)ccc2OC[C@@H]2O[C@@H](CC(=O)O)CC[C@@H]21	.	8	.	.	5
COc1ccc(CN(C)C[C@@H]2OCCCC[C@@H](C)Oc3ccc(NC(=O)Nc4cccc5ccccc45)cc3C(=O)N([C@H](C)CO)C[C@H]2C)cc1	.	.	.	.	67*
COc1cccc(-c2ccc3n(c2=O)C[C@@H]2[C@@H](CO)[C@H](C(=O)N4CCCCC4)N(C)[C@H]32)c1	.	-4	.	.	7
O=C(C[C@H]1CC[C@H](NS(=O)(=O)c2ccccc2)[C@@H](CO)O1)N1CCc2ccccc2C1	.	-11	.	.	-2
CN1N=C(C(C)(C)C)CSC1=Nc1ccc(F)cc1	-10	-17	66*	-7	-20
CC(=O)Nc1cccc(NC(=S)Nc2cccc3ccccc23)c1	3	-67	-6	-25	.
COc1cccc(/C=N/NC(=O)c2ccccc2)c1OS(=O)(=O)c1ccccc1	-29	9	76*	1	2
N/C(=N\OC(=O)c1ccc(Cl)cc1Cl)c1ccccc1	63*	.	91*	-30	.
Cc1onc(-c2ccccc2Cl)c1C(=O)Nc1ccc(-c2nnc3n2CCCCC3)cc1	-2	.	99*	2	.
Clc1ccccc1Nc1nnc(-c2ccncc2)s1	60*	?	89*	36	26
O=S(=O)(c1cccc(F)c1)N1CC[C@@H]2[C@H]1c1cc(Br)ccc1N[C@@H]2CO	.	4	.	.	-7
COc1ccccc1-c1noc(-c2cccs2)n1	-72	-102	-11	-20	-97
CCC(=O)N[C@@H]1CC[C@H](CC(=O)NCc2cc(F)cc(F)c2)O[C@H]1CO	.	-8	.	.	5
Oc1c(Br)cc(Br)cc1C=Nc1ccc2c(c1)OCCO2	67*	21	65*	5	-13
O=C(c1ccccc1)N1CCC(=O)N(C(CO)Cc2ccccc2)CC1 (configuration not stated)	-20	3	-11	-2	4
CCCNC(=O)[C@@H]1[C@@H](CO)[C@@H]2Cn3c(ccc(-c4cccnc4)c3=O)[C@@H]2N1Cc1cocn1	.	2	.	.	-3
Cc1cccc(Cn2nnc3c2C(=O)c2ccccc2C3=O)c1	18	.	11	3	.
Cc1ccc(CCNC(=O)Cc2ccc(NC3=NC4CS(=O)(=O)CC4S3)cc2)cc1 (configuration not stated)	4	6	7	85*	-4
O=[N+]([O-])c1ccc(N/N=C/c2sc(N3CCOCC3)nc2-c2ccccc2)c(S(=O)(=O)Nc2ccccc2Cl)c1	49	?	69*	35	.
C[C@H]1CN([C@@H](C)CO)C(=O)c2c(c3ccccc3n2C)-c2ccccc2CO[C@H]1CN(C)CC1CC1	.	16	.	.	0
CCc1cc(SC#N)cc(C)c1NC(=O)CCl	9	.	26	-7	-4
O=C(COC(=O)c1ccccc1Br)NCC1CCCCC1	-67	-82	-35	.	-2
CN(C)CCCNC(=O)C[C@H]1CC[C@@H]2[C@H](COC[C@@H](O)CN2CC2CCCC2)O1	.	-7	.	.	-1
C=C1C(=O)OC2CC1C(OC(C)=O)CC(C)=CCCC(C)=CCCC2(C)O (configuration not stated)	38	.	71*	.	38
N/C(=N\OC(=O)c1ccc(Cl)cc1Cl)c1cccnc1	-39	-24	22	4	.
